Drawing on PubChem BioAssay (NCI), this text covers growth for six compounds.

Holding throughout (assay): NCI-60 one-dose screen, 48 h (100 = growth as untreated, 0 = no growth, -100 = all killed)
Assay [1] relates to DU-145 prostate.
Assay [2] concerns K-562 leukemia.
For assay [3], the system named is MALME-3M melanoma.
The test system of assay [4] is MDA-MB-231 breast.
Assay [5] deals with RXF 393 renal.
For assay [6], the system named is SF-268 CNS.
The test system of assay [7] is SF-295 CNS.
In assay [8] the test system is SF-539 CNS.
Assay [9] concerns UACC-257 melanoma.
Assay [10] deals with M14 melanoma. The conditions noted are these: 10 µM unless noted.
The test system of assay [11] is HCT-15 colon.
For assay [12], the system named is HT29 colon.
Assay [13] relates to SNB-75 CNS.
Assay [14] concerns SNB-19 CNS.
Assay [15] concerns U251 CNS.
Assay [16] concerns PC-3 prostate.
Assay [17] has as its system SK-MEL-5 melanoma.
The subject of assay [18] is UACC-62 melanoma.
The subject of assay [19] is LOX IMVI melanoma.
The test system of assay [20] is SK-MEL-28 melanoma. As to conditions: 10 µM.

“And” between values parts separate entries of the source, which are not always exact repeats. Equal values may be shown once. About 83,000 compounds went through this panel and 20% of them were active in at least one assay; those are over-represented in the sample as a whole.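 The endpoint reported here, percent growth, reads 100 for growth as untreated, 0 for no net growth and -100 for all cells dead.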 Unmarked numbers belong to inactive results. The source made the active and inactive calls. Rule for the calls: active = growth percent below 10; inactive = the rest.

`Cn1ncc2cc3c(Nc4ccc(Cl)cc4)cccc3nc21`: the growth in assay [1] (10 µM) was 90%; in assay [2] (10 µM), 80.2%; in assay [3] (10 µM), 122%; in [4] (10 µM), 81.7%; in [5] (10 µM), 90.5%; in assay [6] (10 µM) it was 85.5%. The growth is 87.6% in assay [7] (10 µM); 90.7% in assay [8] (10 µM); 100% in assay [9] (10 µM); 104% in assay [10]; 88.1% in [11] (10 µM); 78.7% in assay [12] (10 µM). The growth in [13] (10 µM) is 97.2%; in assay [14] (10 µM) it was 99.3%; in assay [15] (10 µM) it was 81.2%; in assay [16] (10 µM) it was 79.8%; in assay [17] (10 µM), 82.1%; in [18] (10 µM) it was 98.6%. In addition, the growth in assay [19] (10 µM) was 87%; in assay [20], 95.8%.

Turning to `O=C1C(Cl)=C(Cl)C(Cl)(Cl)C(Cl)C1(Cl)Cl` (stereo unspecified), the growth in assay [1] (10 µM) was 114%; in [2] (10 µM), 102%; in assay [3] (10 µM) it was 99.9%; in [4] (10 µM), 96.2%; in assay [5] (10 µM) it was 116%; in assay [6] (10 µM), 108%. The growth in assay [7] (10 µM) is 94.5%; in assay [8] (10 µM), 96.2%; in [9] (10 µM), 110%; in [10], 103%; in assay [11] (10 µM), 91.3%; in [12] (10 µM), 99.5%. The growth in [13] (10 µM) is 88.9%; in assay [14] (10 µM), 108%; in assay [15] (10 µM) it was 103%; in [16] (10 µM) it was 101%; in assay [17] (10 µM) it was 106%; in assay [18] (10 µM) it was 98.7%. In addition, the growth in [19] (10 µM) is 96.2%; in assay [20], 114%.

Take `S=C1SCN(CCc2ccccc2)CN1CCc1ccccc1`: the growth in [1] (10 µM) is 93%; in assay [2] (10 µM), 55.8%; in [3] (10 µM), 87.3%; in assay [4] (10 µM), 99.3%; in [5] (10 µM), 91.8%; in assay [6] (10 µM), 106%. In addition, the growth was 93.4% in [7] (10 µM); 115% in assay [8] (10 µM); 71.6% in assay [9] (10 µM); 120% in assay [10]; 95.1% in assay [11] (10 µM); 95.8% in assay [12] (10 µM). For the same compound, the growth in [13] (10 µM) is 87.5%; in assay [14] (10 µM), 105%; in [15] (10 µM) it was 91.3%; in [16] (10 µM), 93.6%; in assay [17] (10 µM) it was 89%; in assay [18] (10 µM), 94.9%. The growth in [19] (10 µM) is 90.9%; in [20] it was 92.4%.

In the case of `CC1CCC2(C(=O)O)CCC3(C)C(=CCC4C5(C)CC(O)C(O)C(C)(CO)C5C(O)CC43C)C2C1C` (stereo unspecified), the growth is 110% in [1] (10 µM); 106% in [2] (10 µM); 103% in assay [3] (10 µM); 107% in assay [4] (10 µM); 26.2% in [5] (10 µM); 111% in assay [6] (10 µM). The growth in [7] (10 µM) is 112%; in assay [8] (10 µM), 99.6%; in assay [9] (10 µM), 93.7%; in [10], 53.9%; in [11] (10 µM) it was 112%; in assay [12] (10 µM), 110%. The growth is 91.8% in [13] (10 µM); 98.7% in [14] (10 µM); 103% in assay [15] (10 µM); 97.5% in assay [16] (10 µM); 4.98% (active) in [17] (10 µM); 104% in assay [18] (10 µM). Further, the growth in assay [19] (10 µM) was 107%.

In the case of `S=P(N1CC1)(N1CC1)N1CC1`, the growth in [1] (10 µM) was 121% and 71.9%; in [1] (100 µM), -0.811% (active); in assay [2] (10 µM), 109% and 53.2%; in [2] (100 µM) it was 43.4%; in assay [3] (10 µM), 98.1% and 97.8%; in assay [3] (100 µM), 82%. Besides, the growth in [4] (10 µM) was 100% and 103%; in assay [4] (100 µM), 101%; in assay [5] (10 µM), 120% and 86%; in assay [5] (100 µM) it was 14.4%; in assay [6] (10 µM) it was 124% and 83.6%; in assay [6] (100 µM) it was 36.5%. The growth in assay [7] (10 µM) was 104% and 81.7%; in assay [7] (100 µM) it was 14.3%; in assay [8] (10 µM) it was 113% and 94.6%; in assay [8] (100 µM), -8.76% (active); in [9] (10 µM) it was 107% and 87.7%; in assay [9] (100 µM), 37.2%. Further, the growth in assay [10] was 96.2% and 60.4%; in assay [11] (10 µM) it was 106% and 84.9%; in assay [11] (100 µM), 57.5%; in assay [12] (10 µM) it was 99.6% and 83.1%; in assay [12] (100 µM) it was 54.6%; in [13] (10 µM) it was 109% and 69%. In addition, the growth was 43.2% in assay [13] (100 µM); 102% and 101% in assay [14] (10 µM); 37.3% in [14] (100 µM); 105% and 84.1% in assay [15] (10 µM); 43.7% in [15] (100 µM); 97.5% and 90.9% in assay [16] (10 µM). The growth in [16] (100 µM) is 52.7%; in [17] (10 µM), 96.9% and 92.8%; in [17] (100 µM), 48.6%; in assay [18] (10 µM), 100% and 71.7%; in assay [18] (100 µM), 37.1%; in assay [19] (10 µM), 99.2% and 80.5%. Moreover, the growth in [19] (100 µM) was 33%; in assay [20], 131% and 116%.

Consider `C=C1N(C)c2ccc(Cl)cc2C1(C)C`, for which the growth in [1] (10 µM) is 48.9%; in assay [2] (10 µM), 13.2%; in assay [3] (10 µM) it was 66%; in [4] (10 µM), 82.7%; in [6] (10 µM), 77.4%; in assay [7] (10 µM), 67.1%. In addition, the growth was 109% in assay [8] (10 µM); 60.4% in assay [9] (10 µM); 72.2% in assay [10]; 106% in assay [11] (10 µM); 35.7% in assay [12] (10 µM); 62% in [13] (10 µM). The growth in assay [14] (10 µM) was 55.1%; in assay [15] (10 µM), 22.8%; in assay [16] (10 µM), 32.9%; in [17] (10 µM) it was 90.5%; in [18] (10 µM) it was 69.5%; in [19] (10 µM) it was 51.9%. Further, the growth in assay [20] was 84.5%.
